This note sets out measurements from the supplement of paper PMC3545927.

Some of the results follow. The true hit rate is not given.

This test deals with furin, P09958. The experiment in a line: furin cleavage Z-score vs untreated control; higher = more cleavage, active = 3.5 or more, inactive = 1 or less, 8 variable residues between constant flanks. Summed up: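 Sequencing of released DNA, tagged with adapters by PCR, gave read counts used as abundance. That DNA was freed when purified furin cut N-terminally bead-bound 8-mer peptides fused to a cDNA oligonucleotide, in 0.01 ml reactions at 1:10 enzyme:substrate in 50 mM HEPES pH 7.5 with CaCl2 and NaCl, lasting 7.5, 15 or 30 min. The cleavage Z-score was the lowess-adjusted log count versus furin-free reactions, scaled by median absolute deviation.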
Sequence of furin, P09958 (P09958 whole entry, the tested form may be a part): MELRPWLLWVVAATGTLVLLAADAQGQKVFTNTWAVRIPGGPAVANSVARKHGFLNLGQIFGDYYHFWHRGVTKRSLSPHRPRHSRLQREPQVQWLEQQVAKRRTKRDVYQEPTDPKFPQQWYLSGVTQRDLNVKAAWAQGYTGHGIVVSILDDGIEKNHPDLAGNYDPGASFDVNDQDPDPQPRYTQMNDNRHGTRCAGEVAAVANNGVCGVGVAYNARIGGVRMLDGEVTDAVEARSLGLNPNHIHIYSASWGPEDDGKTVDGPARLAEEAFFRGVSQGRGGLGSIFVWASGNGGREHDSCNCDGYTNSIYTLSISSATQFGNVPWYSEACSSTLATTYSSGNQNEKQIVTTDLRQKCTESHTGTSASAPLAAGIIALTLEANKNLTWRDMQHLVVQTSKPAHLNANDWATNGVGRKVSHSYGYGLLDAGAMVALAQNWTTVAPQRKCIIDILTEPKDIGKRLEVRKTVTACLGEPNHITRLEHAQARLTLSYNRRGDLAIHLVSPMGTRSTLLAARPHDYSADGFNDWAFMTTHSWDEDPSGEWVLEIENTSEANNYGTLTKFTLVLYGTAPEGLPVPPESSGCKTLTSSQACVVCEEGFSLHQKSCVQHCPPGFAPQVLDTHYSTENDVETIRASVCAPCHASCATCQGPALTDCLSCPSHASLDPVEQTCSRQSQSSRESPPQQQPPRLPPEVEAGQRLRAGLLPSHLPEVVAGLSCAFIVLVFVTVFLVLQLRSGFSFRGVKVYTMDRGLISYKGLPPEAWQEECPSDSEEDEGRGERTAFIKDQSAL

In the case of CALVVLATATAGNASASA [HC832], the “furin cleavage Z-score” value runs as follows: (7.5 min) 1.79; (15 min) 1.59; (30 min) 0.476 (inactive).

With CAREECSQHLAGNASASA [HC1673], the “furin cleavage Z-score” value was 1.67 (7.5 min), 1.9 (15 min) and 0.967 (inactive) (30 min).

Take CANDIREKREAGNASASA [FS-179]: the “furin cleavage Z-score” value reads like this: (7.5 min) 3.92 (active); (15 min) 4.37 (active); (30 min) 4.65 (active).

As to CAWARRHKREAGNASASA [FS-1502], the “furin cleavage Z-score” value by setting is: (7.5 min) 10.7 (active); (15 min) 9.83 (active); (30 min) 7.82 (active).

Consider CAEERREKREAGNASASA [FS-905], for which the “furin cleavage Z-score” value by setting is: (7.5 min) 4.27 (active); (15 min) 4.96 (active); (30 min) 6.98 (active).

Turning to CANKARLKKIAGNASASA [FS-694], the “furin cleavage Z-score” value runs as follows: (7.5 min) -0.0765 (inactive); (15 min) -1.98 (inactive); (30 min) -2.55 (inactive).

For the sequence CASTKCSAHLAGNASASA [HC2514], the “furin cleavage Z-score” value was -0.0801 (inactive) (7.5 min), 1.2 (15 min) and 0.075 (inactive) (30 min).

On to CATCTTPCSGAGNASASA [HC1958], for which the “furin cleavage Z-score” value is -0.852 (inactive) (7.5 min), 0.00782 (inactive) (15 min) and -0.733 (inactive) (30 min).

Turning to CAHNNRVGRQAGNASASA [FS-596], the “furin cleavage Z-score” value reads like this: (7.5 min) 3.21; (15 min) 3.29; (30 min) 4.86 (active).

With CAHQNIVDVQAGNASASA [HC507], the “furin cleavage Z-score” value (7.5 min) was -1.69 (inactive), the “furin cleavage Z-score” value (15 min) is -1.38 (inactive) and the “furin cleavage Z-score” value (30 min) was 0.384 (inactive).

On to CARRGRFLNQAGNASASA [FS-3047], for which the “furin cleavage Z-score” value is, setting by setting: (7.5 min) -0.612 (inactive); (15 min) -0.298 (inactive); (30 min) 1.14.

Turning to CATVSRTGRQAGNASASA [FS-1660], the “furin cleavage Z-score” value (7.5 min) is 0.744 (inactive), the “furin cleavage Z-score” value (15 min) came to 2.19 and the “furin cleavage Z-score” value (30 min) worked out at 3.07.

For CAYNNRPWRPAGNASASA [FS-392], the “furin cleavage Z-score” value (7.5 min) was -1.33 (inactive), the “furin cleavage Z-score” value (15 min) is -0.755 (inactive) and the “furin cleavage Z-score” value (30 min) is -0.205 (inactive).

For the sequence CACRFRFGRQAGNASASA [FS-405], the “furin cleavage Z-score” value reads like this: (7.5 min) 2.68; (15 min) 3.98 (active); (30 min) 2.63.

Turning to CATGDNTTTSAGNASASA [HC1341], the “furin cleavage Z-score” value (7.5 min) is 0.632 (inactive), the “furin cleavage Z-score” value (15 min) is 0.808 (inactive) and the “furin cleavage Z-score” value (30 min) was -0.0812 (inactive).

Take CAEVMCHRPSAGNASASA [HC2346]: the “furin cleavage Z-score” value runs as follows: (7.5 min) -0.818 (inactive); (15 min) -0.184 (inactive); (30 min) 0.158 (inactive).

Consider CADCMEECSQAGNASASA [HC1820], for which the “furin cleavage Z-score” value is -0.19 (inactive) (7.5 min), 0.0434 (inactive) (15 min) and -0.219 (inactive) (30 min).

In the case of CAARVAIKSLAGNASASA [HC1495], the “furin cleavage Z-score” value runs as follows: (7.5 min) -0.648 (inactive); (15 min) -1.12 (inactive); (30 min) -0.674 (inactive).

CACTRGVAKAAGNASASA [HC753]: the “furin cleavage Z-score” value (7.5 min) is -1.87 (inactive), the “furin cleavage Z-score” value (15 min) was -0.584 (inactive) and the “furin cleavage Z-score” value (30 min) is -0.853 (inactive).

For CATTPCVGSWAGNASASA [HC63], the “furin cleavage Z-score” value runs as follows: (7.5 min) 1.12; (15 min) 0.786 (inactive); (30 min) 1.12.

Regarding CALVALGINAAGNASASA [HC864], the “furin cleavage Z-score” value reads like this: (7.5 min) 1.29; (15 min) -0.504 (inactive); (30 min) -2.31 (inactive).

As for CAWVAAQLAAAGNASASA [HC1068], the “furin cleavage Z-score” value by setting is: (7.5 min) 0.334 (inactive); (15 min) 0.0281 (inactive); (30 min) 0.213 (inactive).

Take CAWGPISYANAGNASASA [HC395]: the “furin cleavage Z-score” value by setting is: (7.5 min) -0.888 (inactive); (15 min) 0.0541 (inactive); (30 min) -0.197 (inactive).

Consider CARSRRDGRKAGNASASA [FS-3172], for which the “furin cleavage Z-score” value reads like this: (7.5 min) 6.47 (active); (15 min) 7.48 (active); (30 min) 6.61 (active).

On to CARSRKAKEEAGNASASA [FS-2186], for which the “furin cleavage Z-score” value (7.5 min) is 0.169 (inactive), the “furin cleavage Z-score” value (15 min) is -0.905 (inactive) and the “furin cleavage Z-score” value (30 min) was -0.373 (inactive).

As for CARSRKRVSEAGNASASA [FS-2460], the “furin cleavage Z-score” value reads like this: (7.5 min) 0.0687 (inactive); (15 min) 0.727 (inactive); (30 min) 0.464 (inactive).

Take CARSRRNDEEAGNASASA [FS-2608]: the “furin cleavage Z-score” value is 0.562 (inactive) (7.5 min), 2.36 (15 min) and 0.814 (inactive) (30 min).

Turning to CARWGRGFGLAGNASASA [FS-3129], the “furin cleavage Z-score” value was 1.38 (7.5 min), -3.28 (inactive) (15 min) and 1.13 (30 min).

Turning to CARSRRDFGLAGNASASA [FS-2310], the “furin cleavage Z-score” value (7.5 min) was 2.52, the “furin cleavage Z-score” value (15 min) was 5.69 (active) and the “furin cleavage Z-score” value (30 min) is 4.78 (active).

For the sequence CARSRRGVSEAGNASASA [FS-2461], the “furin cleavage Z-score” value is 8.54 (active) (7.5 min), 8.94 (active) (15 min) and 5.25 (active) (30 min).

With CARDGRDGRKAGNASASA [FS-1999], the “furin cleavage Z-score” value is 1.36 (7.5 min), -0.614 (inactive) (15 min) and -0.387 (inactive) (30 min).

Turning to CARIMRDSGLAGNASASA [FS-2150], the “furin cleavage Z-score” value (7.5 min) was -1.41 (inactive), the “furin cleavage Z-score” value (15 min) was 0.545 (inactive) and the “furin cleavage Z-score” value (30 min) was 0.804 (inactive).

As to CARSRRDREEAGNASASA [FS-3236], the “furin cleavage Z-score” value reads like this: (7.5 min) 4.34 (active); (15 min) 4.09 (active); (30 min) 4.68 (active).

Take CAMVPCHRPSAGNASASA [HC2306]: the “furin cleavage Z-score” value (7.5 min) came out at 1.55, the “furin cleavage Z-score” value (15 min) is 0.971 (inactive) and the “furin cleavage Z-score” value (30 min) turned out to be 1.19.

Take CAVVCSSMSYAGNASASA [HC95]: the “furin cleavage Z-score” value is, setting by setting: (7.5 min) -0.171 (inactive); (15 min) 0.902 (inactive); (30 min) 0.436 (inactive).

Take CAPGDPDLSDAGNASASA [HC1358]: the “furin cleavage Z-score” value is, setting by setting: (7.5 min) -0.316 (inactive); (15 min) -0.713 (inactive); (30 min) -1.52 (inactive).

Turning to CARQKRAWITAGNASASA [FS-3202], the “furin cleavage Z-score” value is 2.68 (7.5 min), 3.79 (active) (15 min) and 6.77 (active) (30 min).

With CARQKRQNKEAGNASASA [FS-2756], the “furin cleavage Z-score” value is 1.89 (7.5 min), 0.961 (inactive) (15 min) and 3.45 (30 min).

For CACGSGPWITAGNASASA [HC459], the “furin cleavage Z-score” value is, setting by setting: (7.5 min) -1.7 (inactive); (15 min) -2.37 (inactive); (30 min) -1.44 (inactive).

As for CARQKRQLWDAGNASASA [FS-2291], the “furin cleavage Z-score” value runs as follows: (7.5 min) 5.3 (active); (15 min) 8.17 (active); (30 min) 8.7 (active).

Take CARQKRAVATAGNASASA [FS-2360]: the “furin cleavage Z-score” value (7.5 min) is 9.36 (active), the “furin cleavage Z-score” value (15 min) was 11.9 (active) and the “furin cleavage Z-score” value (30 min) was 7.99 (active).

Regarding CALWMMLLISAGNASASA [HC528], the “furin cleavage Z-score” value was -0.863 (inactive) (7.5 min), -0.739 (inactive) (15 min) and -0.913 (inactive) (30 min).
